Common to all, as to test: glycan array binding signal (z-score within array); higher = stronger binding
What all share (settings): glycan notation: IUPAC condensed, linker removed

Assay [1] has as its target Fuc(a1-2)Gal(b1-3)GalNAc(b1-3)Gal(a1-4)Gal(b1-4)Glc. Summed up: (§1)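 The binding signal is a Z-score computed within each array. Data were drawn from 3228 arrays in the Consortium for Functional Glycomics database, restricted to those with a known protein sequence. Scores were averaged over arrays of the same protein sequence at different concentrations or buffers, and over linkers, and negative values can be taken as non-binding.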

Assay [2] concerns the target Fuc(a1-2)Gal(b1-3)GlcNAc(b1-3)[Neu5Ac(a2-6)Gal(b1-4)GlcNAc(b1-6)]Gal(b1-4)Glc. Summed up:
as §1

Assay [3] concerns the target Fuc(a1-2)Gal(b1-4)[Fuc(a1-3)]GlcNAc(b1-2)Man(a1-3)[Fuc(a1-2)Gal(b1-4)[Fuc(a1-3)]GlcNAc(b1-2)Man(a1-6)]Man(b1-4)GlcNAc(b1-4)GlcNAc. Summed up:
as §1

Assay [4] has as its target Fuc(a1-2)[Gal(a1-3)]Gal(b1-4)Glc. Summed up:
as §1

Assay [5] addresses Fuc(a1-2)[GalNAc(a1-3)]Gal(b1-3)GalNAc(a1-3)[Fuc(a1-2)]Gal(b1-4)GlcNAc. In a few lines:
as §1

For assay [6], the target named is Fuc(a1-2)[GalNAc(a1-3)]Gal(b1-3)GlcNAc. Summed up:
as §1

In assay [7] the target is Fuc(a1-3)[Gal(b1-4)]Glc6S. Summed up:
as §1

The target in assay [8] is Gal(b1-3)Gal(b1-4)GlcNAc(b1-2)Man(a1-3)[Gal(b1-3)Gal(b1-4)GlcNAc(b1-2)Man(a1-6)]Man(b1-4)GlcNAc(b1-4)GlcNAc. In a few lines: as §1
For assay [9], the target named is Gal(b1-3)[Fuc(a1-4)]GlcNAc. In a few lines: as §1
Assay [10] has as its target Gal(b1-3)[Neu5Ac(a2-6)]GalNAc. Summed up:
as §1

The target of another assay is Gal(b1-4)GlcNAc. In a few lines: as §1
Assay [11] has as its target Gal(b1-4)GlcNAc(b1-2)Man(a1-3)Man(b1-4)GlcNAc(b1-4)GlcNAc. Summed up: as §1
The target of assay [12] is Gal(b1-4)GlcNAc(b1-2)Man(a1-3)[GlcNAc(b1-2)Man(a1-6)]Man(b1-4)GlcNAc(b1-4)GlcNAc. In a few lines:
as §1

The target in assay [13] is Gal(b1-4)GlcNAc(b1-2)[Gal(b1-4)GlcNAc(b1-4)]Man(a1-3)[GlcNAc(b1-4)][Gal(b1-4)GlcNAc(b1-2)Man(a1-6)]Man(b1-4)GlcNAc(b1-4)GlcNAc. Summed up:
as §1

Assay [14] has as its target Gal(b1-4)GlcNAc(b1-2)[Gal(b1-4)GlcNAc(b1-4)]Man(a1-3)[GlcNAc(b1-4)][Gal(b1-4)GlcNAc(b1-2)[Gal(b1-4)GlcNAc(b1-6)]Man(a1-6)]Man(b1-4)GlcNAc(b1-4)GlcNAc. In a few lines: as §1
Assay [15] addresses Gal(b1-4)GlcNAc(b1-2)[Gal(b1-4)GlcNAc(b1-6)]Man(a1-6)[GlcNAc(b1-4)][Gal(b1-4)GlcNAc(b1-2)Man(a1-3)]Man(b1-4)GlcNAc(b1-4)GlcNAc. In a few lines: as §1
Assay [16] concerns the target Gal(b1-4)GlcNAc(b1-3)GalNAc. In a few lines:
as §1

Assay [17] has as its target Gal(b1-4)GlcNAc(b1-3)[Gal(b1-4)GlcNAc(b1-6)]Gal(b1-4)GlcNAc. In a few lines: as §1
For assay [18], the target named is Gal(b1-4)GlcNAc(b1-3)[Gal(b1-4)GlcNAc(b1-6)]GalNAc. In a few lines: as §1
Assay [19] concerns the target GalNAc(a1-3)GalNAc(b1-3)Gal(a1-4)Gal(b1-4)Glc. Summed up:
as §1

The target of assay [20] is GlcNAc(b1-2)Man(a1-3)[GlcNAc(b1-4)][GlcNAc(b1-2)Man(a1-6)]Man(b1-4)GlcNAc(b1-4)GlcNAc. Summed up:
as §1

In assay [21] the target is GlcNAc(b1-3)[GlcNAc(b1-6)]GlcNAc(b1-4)GlcNAc. In a few lines:
as §1

Assay [22] deals with GlcNAc(b1-4)[GlcNAc(b1-6)]GalNAc. In a few lines: as §1
Assay [23] addresses GlcNAc6S(b1-3)Gal(b1-4)GlcNAc. Summed up: as §1
In assay [24] the target is Man(a1-2)Man(a1-2)Man(a1-6)[Man(a1-3)]Man. In a few lines:
as §1

Assay [25] has as its target Man(a1-2)Man(a1-3)[Man(a1-2)Man(a1-6)]Man. In a few lines: as §1
The target of assay [26] is Man(a1-2)Man(a1-3)[Man(a1-2)Man(a1-6)]Man(a1-6)[Man(a1-2)Man(a1-2)Man(a1-3)]Man. Summed up:
as §1

For assay [27], the target named is Man(a1-2)Man(a1-3)[Man(a1-2)Man(a1-6)]Man(a1-6)[Man(a1-2)Man(a1-2)Man(a1-3)]Man(b1-4)GlcNAc(b1-4)GlcNAc. Summed up: as §1
Assay [28] addresses Man(a1-2)Man(a1-6)[Man(a1-3)]Man(a1-6)[Man(a1-2)Man(a1-2)Man(a1-3)]Man. Summed up: as §1
The target of assay [29] is Man(a1-2)Man(a1-6)[Man(a1-3)]Man(a1-6)[Man(a1-2)Man(a1-2)Man(a1-3)]Man(b1-4)GlcNAc(b1-4)GlcNAc. Summed up: as §1
The target in assay [30] is Neu5Gc(a2-3)Gal(b1-3)GlcNAc. Summed up: as §1

The entries come from a sample that favours the strongest signals as a whole.

B1: ConA (Canavalia ensiformis), P02866 (protein)
chain: MAISKKSSLFLPIFTFITMFLMVVNKVSSSTHETNALHFMFNQFSKDQKDLILQGDATTGTDGNLELTRVSSNGSPQGSSVGRALFYAPVHIWESSAVVASFEATFTFLIKSPDSHPADGIAFFISNIDSSIPSGSTGRLLGLFPDANVIRNSTTIDFNAAYNADTIVAVELDTYPNTDIGDPSYPHIGIDIKSVRSKKTAKWNMQNGKVGTAHIIYNSVDKRLSAVVSYPNADSATVSYDVDLDNVLPEWVRVGLSASTGLYKETNTILSWSFTSKLKSNEIPDIATVV
As for B1, the “glycan array binding signal (z-score)” value in assay [1] is -0.286; in assay [2], -0.189; in assay [3], -0.056; in [4], -0.278; in assay [5] it was -0.245; in [6], -0.279. In addition, the “glycan array binding signal (z-score)” value in [7] was -0.245; in assay [8], 0.087; in assay [9], -0.274; in assay [10], -0.129; in the assay with Gal(b1-4)GlcNAc it was -0.225; in assay [11], -0.192. The “glycan array binding signal (z-score)” value in assay [12] was 0.311; in assay [13], -0.211; in assay [14], -0.196; in [15], -0.24; in assay [16], -0.228; in assay [17], -0.208. For the same molecule, the “glycan array binding signal (z-score)” value was -0.214 in assay [18]; -0.201 in assay [19]; -0.108 in assay [20]; -0.317 in assay [21]; -0.264 in [22]; -0.088 in assay [23]. Moreover, the “glycan array binding signal (z-score)” value in [24] amounted to 4.9; in assay [25], 3.94; in assay [26], 7.48; in assay [27] it was 3.33; in [28], 7.39; in [29] it was 4.46.

B2: Eap (Staphylococcus aureus), A0A7L5PYT7 (protein)
chain: MKFKSLITTTLALGVLASTGANFNNNEAAAAAKPLDKSSSSLHHGYSKVHVPYAITVNGTSQNILSSLTFNKNQNISYKDLEDRVKSVLKSDRGISDIDLRLSKQAKYTVYFKNGTKKVIDLKAGIYTADLINTSEIKAININVDTKKQVEDKKKDKANYQVPYTITVNGTSQNILSNLTFNKNQNISYKDLEDKVKSVLESNRGITDVDLRLSKQAKYTVNFKNGTKKVIDLKSGIYTANLINSSDIKSININVDTKKHIENKAKRNYQVPYSINLNGTSTNILSNLSFSNKPWTNYKNLTSQIKSVLKHDRGISEQDLKYAKKAYYTVYFKNGGKRILQLNSKNYTANLVHAKDVKRIEITVKTGTKAKADRYVPYTIAVNGTSTPILSDLKFTGDPRVGYKDISKKVKSVLKHDRGIGERELKYAKKATYTVHFKNGTKKVININSNISQLNLLYVQDIKKIDIDVKTGTKAKADSYVPYTIAVNGTSTPILSKLKISNKQLISYKYLNDKVKSVLKSERGISDLDLKFAKQAKYTVYFKNGKKQVVNLKSDIFTPNLFSAKDIKKIDIDVKQYTKSKKNK
Regarding B2, the “glycan array binding signal (z-score)” value in assay [30] was -0.196.

The record behind these values is the supplement of paper PMC8728848.
